Experimental data reported in PubChem BioAssay (NCATS).
“And” between values parts separate entries of the source, which are not always exact repeats. Equal values may be shown once. Results filed as inconclusive are left out. The source made the active and inactive calls. Calls come from the whole dose curve; as a rule, active = well fitted curve in the direction sought with a large enough effect; inconclusive = small, poorly fitted or top-dose-only effect, or another doubt; inactive = no such curve, though single readings can be large; an effect the other way counts as inactive or inconclusive.

Assays:
[1] = Quantitative highthroughput screen to assess conditional lethalithy of NOMO1 cells grown in RPMI1640 with untreated serum (RPMI+s) (AID 1963876); note: nearly all actives have a fitted effect of over 35% in size; note: potency is the fitted concentration of half-maximal effect;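 for viability: 100% = DMSO wells and 0% = empty wells without cells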
How it was run: (§1)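 Each medium arm—HPLM with 10% dialyzed FBS, or RPMI1640 with 5 mM glucose and 10% untreated or dialyzed FBS—was screened against an 11-point, 3-fold compound titration for 48 h at 37 °C, with CellTiter-Glo luminescence as endpoint.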

[2] = Quantitative highthroughput screen to assess conditional lethalithy of NOMO1 cells grown in RPMI1640 with dialyzed fetal bovine serum (RPMI+ds) (AID 1963877); note: nearly all actives have a fitted effect of over 30% in size; note: potency is the fitted concentration of half-maximal effect;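 for viability: series mostly up to about 46 µM; 100% = DMSO control wells and 0% = empty wells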
How it was run: as §1

[3] = Quantitative highthroughput screen to assess conditional lethalithy of P12 Ichikawa cells grown in Human Plasma-Like Medium with dialyzed fetal bovine serum (HPLM+ds) (AID 1963879); conditions: Potency: viability; note: nearly all actives have a fitted effect of over 35% in size; note: potency is the fitted concentration of half-maximal effect; for viability: series mostly up to about 46 µM
How it was run: as §1

[4] = Quantitative highthroughput screen to assess conditional lethalithy of P12 Ichikawa cells grown in RPMI1640 with dialyzed fetal bovine serum (RPMI+ds) (AID 1963880); conditions: Potency: P12-Ichikawa viability; note: nearly all actives have a fitted effect of over 35% in size; note: potency is the fitted concentration of half-maximal effect;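 for viability: 100% = DMSO wells and 0% = empty wells on each plate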
How it was run: as §1

[5] = Quantitative highthroughput screen to assess conditional lethalithy of P12 Ichikawa cells grown in RPMI1640 with untreated serum (RPMI+s) (AID 1963881); conditions: Potency: viability; note: nearly all actives have a fitted effect of over 35% in size; note: potency is the fitted concentration of half-maximal effect;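 for viability: series mostly up to about 46 µM; 100% = DMSO wells and 0% = empty wells without cells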
How it was run: as §1

[6] = Quantitative highthroughput screen to assess conditional lethalithy of SEM cells grown in RPMI1640 with dialyzed fetal bovine serum (RPMI+ds) (AID 1963884); note: nearly all actives have a fitted effect of over 35% in size; note: potency is the fitted concentration of half-maximal effect;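 for viability: series mostly up to about 46 µM; 100% = DMSO control wells and 0% = empty wells without cells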
How it was run: as §1

[7] = Cellular viability qHTS for adrenocortical cancer (ACC) cell line SW-13 (AID 1963989); conditions: SW-13 ACC cells viability, CellTiter-Glo, 48 h; activity (max response): hits give low values;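 note: cells grown in serum-free medium with ITS supplement; % is set by controls: 0 for no effect and ±100 for the full control effect; nearly all actives have a fitted effect of over 65% in size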
How it was run: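 48 h treatment, SW-13 in ITS/DMEM serum-free; doses up to 46 uM; readout CellTiter-Glo luminescence; curve fit four-parameter logistic.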

[8] = Quantitative highthroughput screen to assess conditional lethalithy of SEM cells grown in RPMI1640 with unreated serum (RPMI+s) (AID 1963883); note: nearly all actives have a fitted effect of over 35% in size; note: potency is the fitted concentration of half-maximal effect;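 for viability: 100% = DMSO wells and 0% = empty wells without cells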
How it was run: as §1

[9] = Quantitative highthroughput screen to assess conditional lethalithy of SEM cells grown in Human Plasma-Like Medium with dialyzed fetal bovine serum (HPLM+ds) (AID 1963882); note: nearly all actives have a fitted effect of over 35% in size; note: potency is the fitted concentration of half-maximal effect; for viability: series mostly up to about 46 µM
How it was run: as §1

[10] = Cellular viability qHTS for adrenocortical cancer (ACC) cell line NCI-H295R (AID 1963990); note: nearly all actives have a fitted effect of over 60% in size; note: potency is the fitted concentration of half-maximal effect
How it was run: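 Compound titrations (up to 46 uM final) are applied to NCI-H295R cultures for 48 h at 37C. Viable cell number is estimated by CellTiter-Glo signal, normalised to DMSO and doxorubicin controls.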

[11] = Quantitative highthroughput screen to assess conditional lethalithy of NOMO1 cells grown in Human Plasma-Like Medium with dialyzed fetal bovine serum (HPLM+ds) (AID 1963878)
How it was run: as §1

CC(C)OC(=O)C(C(=O)OC(C)C)=C1SC=CS1
inactive: Potency [1] | Potency [2] | Potency [3] | Potency [4] | Potency [5] | Potency [6] | activity (max response) [7] -12.3% and 0.529%

C=C1C(=O)O[C@H]2[C@@H]1CCC(C)=CCC[C@@]1(C)O[C@@H]21
active: Potency [1] 4690 nM | Potency [2] 5900 nM | Potency [3] 2350 nM | Potency [4] 2350 nM | Potency [5] 2640 nM | Potency [8] 833 nM

N#Cc1ccc(NC(=O)Nc2ccccc2Br)c2n[nH]nc12
inactive: Potency [1] | Potency [2] | Potency [4] | Potency [5] | Potency [9] | Potency [8] | Potency [6] | activity (max response) [7] -2.82% | Potency [10]

NCc1c[nH]c(=S)n1[C@H]1CCc2c(F)cc(F)cc2C1
inactive: Potency [1] | Potency [2] | Potency [3] | Potency [5] | activity (max response) [7] -7.85% | Potency [10]

CC(C)(C(=O)NCC(F)(F)C(F)(F)F)C(=O)N[C@@H]1C(=O)Nc2ccccc2-c2ccccc21
active: Potency [1] 935 nM | Potency [2] 1870 nM | Potency [3] 2640 nM | Potency [5] 2960 nM
inactive: activity (max response) [7] -5.79% | Potency [10]

COc1cc(NC(=O)c2ccc(-c3ccc(Cl)cc3)o2)cc(OC)c1
active: Potency [1] 1870 nM | Potency [2] 2350 nM
inactive: Potency [3] | Potency [4] | Potency [9] | Potency [8] | Potency [6]

CC1(C)OC2=C(C(=O)c3ccccc3C2=O)[C@H](NCc2ccccc2)[C@H]1O
active: Potency [1] 4180 nM | Potency [2] 9350 nM | Potency [4] 16600 nM | Potency [5] 8330 nM | Potency [9] 11800 nM | Potency [8] 7430 nM | Potency [6] 16600 nM

CC(C)[C@H](C(=O)Nc1ccc(C(=O)NO)cc1)c1ccccc1
active: Potency [1] 3320 nM | Potency [11] 2640 nM | Potency [3] 2350 nM | Potency [4] 2350 nM | Potency [5] 2090 nM | Potency [9] 1480 nM | Potency [8] 1660 nM | Potency [6] 1480 nM | Potency [10] 1260 nM

Cc1cc(Nc2cc(N3CCN(C)CC3)nc(C=Cc3ccccc3)n2)n[nH]1
active: Potency [1] 3030 nM | Potency [11] 3030 nM | Potency [3] 2150 nM | Potency [4] 2700 nM | Potency [5] 3030 nM | Potency [9] 540 nM | Potency [6] 429 nM
